Among the data in PubChem BioAssay AID2284136 (EPA ToxCast) are AC50 values, retold here.

Activity calls are given as the source filed them. How the source made its calls: active means hit-call score of the fitted dose curve at least 0.9, where 1 is the maximum; inactive means score below 0.9.

This assay deals with Tyrosine-protein phosphatase non-receptor type 11 (Homo sapiens) (UniProt Q06124). The assay can be described thus: ERF_FR_ENZ_hPTPN11: Eurofins (ERF) Enzymatic Assay for human Phosphatase Receptor (PTPN11/SHP2). As for the experimental part: ERF_FR_ENZ_hPTPN11 is a biochemical, single-readout assay that uses extracted gene-proteins in a cell-free assay. Measurements were taken 0.5 hour after chemical dosing in a 96-well plate. See SHP2 Human Phosphatase Enzymatic Assay, PhosphataseProfiler.ERF_FR_ENZ_hPTPN11 is an assay component calculated from the ERF_FR_ENZ_hPTPN11 assay. It is designed to measure enzyme activity using a type of enzyme reporter as detected by fluorescence intensity with spectrophotometry technology.Data from the assay component ERF_FR_ENZ_hPTPN11 was analyzed at the assay endpoint, ERF_FR_ENZ_hPTPN11, in the positive analysis fitting direction relative to DMSO as the negative control and baseline of activity. Using a type of enzyme reporter, loss-of-signal activity can be used to understand changes in enzymatic activity as they relate to gene PTPN11. To generalize the intended target to other relatable targets, this assay endpoint is annotated to the phosphatase intended target family, where the subfamily is protein tyrosine phosphatase.
Chain of Tyrosine-protein phosphatase non-receptor type 11 (Homo sapiens) (Q06124 whole entry, looked up): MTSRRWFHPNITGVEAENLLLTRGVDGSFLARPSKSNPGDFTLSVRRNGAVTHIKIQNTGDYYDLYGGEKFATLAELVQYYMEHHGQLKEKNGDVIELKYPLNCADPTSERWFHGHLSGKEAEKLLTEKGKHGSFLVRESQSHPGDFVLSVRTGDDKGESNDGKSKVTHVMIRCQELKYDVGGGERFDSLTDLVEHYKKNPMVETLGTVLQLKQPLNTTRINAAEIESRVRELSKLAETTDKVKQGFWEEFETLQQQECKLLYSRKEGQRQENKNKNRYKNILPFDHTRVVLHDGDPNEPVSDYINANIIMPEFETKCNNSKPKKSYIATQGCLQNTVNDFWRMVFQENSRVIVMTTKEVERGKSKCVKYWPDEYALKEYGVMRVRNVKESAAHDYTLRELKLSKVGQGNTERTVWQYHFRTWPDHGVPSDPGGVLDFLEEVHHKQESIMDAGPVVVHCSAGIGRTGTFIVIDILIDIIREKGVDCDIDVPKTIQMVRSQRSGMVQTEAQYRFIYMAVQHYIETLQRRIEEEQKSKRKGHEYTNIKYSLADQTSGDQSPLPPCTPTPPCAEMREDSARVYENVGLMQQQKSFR
Human recombinant phosphatase PTPN11 (SHP-2) expressed in E. coli is used. Test compound and/or vehicle is preincubated with 45 ng/ml enzymeo for 15 minutes at 37 C in modified HEPES buffer pH 7.2. The reaction is initiated by addition of 100 uM DiFMUP for 60 minutes. Determination of the amount of DiFMU formed is read spectrofluorimetrically at 358 nm/450 nm. […]
As to `O=C(/C=C/c1ccc(O)cc1)CC(=O)/C=C/c1ccc(O)cc1`, the AC50 (commonly the midpoint of the concentration-response curve, whichever way the signal moves) was 0.28 nM (active).
